# Measurements: PubChem BioAssay (NCI)
# The panel holds about 83,000 compounds, 20% with a hit somewhere; the sample as a whole holds those more often.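 Results are percent growth after 48 hours of single-concentration exposure. 100 means growth as in untreated cells, lower positive values show inhibition; negative values down to -100 show cell death.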 A number with no mark means an inactive call. Active and inactive are the calls of the source. How the source made its calls: active means growth percent below 10; inactive means the rest.
# Experiments:
# Assay in all cases: NCI-60 one-dose screen, 48 h (100 = growth as untreated, 0 = no growth, -100 = all killed)
# Settings in all cases: 10 µM unless noted
# SR leukemia = test system: SR leukemia
# RPMI-8226 leukemia = test system: RPMI-8226 leukemia
# OVCAR-8 ovarian = test system: OVCAR-8 ovarian
# OVCAR-5 ovarian = test system: OVCAR-5 ovarian
# OVCAR-4 ovarian = test system: OVCAR-4 ovarian
# SK-OV-3 ovarian = test system: SK-OV-3 ovarian
# IGROV1 ovarian = test system: IGROV1 ovarian
# OVCAR-3 ovarian = test system: OVCAR-3 ovarian
# HS 578T breast = test system: HS 578T breast
# NCI/ADR-RES ovarian = test system: NCI/ADR-RES ovarian
SMILES,growth (SR leukemia),growth (RPMI-8226 leukemia),growth (OVCAR-8 ovarian),growth (OVCAR-5 ovarian),growth (OVCAR-4 ovarian),growth (SK-OV-3 ovarian),growth (IGROV1 ovarian),growth (OVCAR-3 ovarian),growth (HS 578T breast),growth (NCI/ADR-RES ovarian)
Fc1cc2[nH]ncc2c2c3c(c(-c4cn[nH]c4C(F)(F)F)nc12)CCCC3,-30.2% (active),8.27% (active),6.94% (active),4.77% (active),24.1%,-24.5% (active),0.245% (active),-11.3% (active),-18.4% (active),–
CC1(C)CC(=O)C2=C(C1)C(c1ccc(Cl)cc1)n1ncc(C#N)c1N2 (stereo unspecified),109%,96%,97%,103%,96.3%,82.8%,85.7%,113%,–,–
c1cc(OCCN2CCCCC2)ccc1CNc1ccc2nc(CCC3CCCCC3)[nH]c2c1,12.5%,-22.5% (active),36.6%,60.2%,49.5%,86.1%,42.3%,48.4%,45.8%,–
COc1ccc(-c2nc3ccc(C)cc3c3c2c(=O)n(C)c(=O)n3C)cc1OC,99.4%,101%,107%,97%,122%,109%,108%,111%,74.3%,–
O=C1NC(=O)C(c2coc3cc(Br)ccc23)=C1c1c[nH]c2ccccc12,19.9%,44.2%,51.6%,87.3%,77.5%,55.6%,52.2%,20.1%,43.3%,–
COC(=O)c1ccc2cc(OC)c(OC)cc2c1,91.5%,101%,104%,101%,113%,118%,118%,112%,105%,–
CCOC(=O)c1cnn(CC(C)O)c1NC(=O)NCc1cccc(F)c1 (stereo unspecified),92.1%,90.3%,106%,107%,122%,101%,95.5%,107%,103%,–
CC[C@H](Nc1nc(N)nc(C)c1C#N)c1nc2cccc(CN(C)c3ncc(C(=O)NO)cn3)c2c(=O)n1-c1ccccc1,14.1%,4.89% (active),4.22% (active),3.2% (active),31.4%,-19.4% (active),-36.2% (active),5.16% (active),8.03% (active),–
C[C@@H]1CN(c2cnc(C(=O)Nc3cc(F)cc4cccnc34)cn2)C[C@H](C)N1,28.6%,26%,61.1%,83.9%,12.7%,86.2%,78.9%,39.5%,76.8%,–
C1CCC(N2CN3c4nonc4N4CN(C5CCCCC5)CN5c6nonc6N(C2)C3C45)CC1 (stereo unspecified),83.8%,81.3%,95.5%,102%,88.9%,109%,104%,101%,–,–
O=C(/C=C/c1ccco1)Nc1ncc(Cc2cc(Cl)ccc2Cl)s1,12.1%,23%,14.1%,34%,56.8%,31.9%,21.3%,-44% (active),8.67% (active),–
O=C(/C=C/c1ccccc1)N(C1CCCCC1)C1CCCCC1,83.8%,51.8%,95%,106%,84%,117%,116%,89.6%,90.8%,–
CCOC(=O)c1nnn(Cc2cc(=O)oc3ccc(O)cc23)c1C,92.8%,96.7%,107%,101%,109%,105%,106%,107%,93.5%,–
CN1CCN(c2ccc(NC3=CC(=O)c4ncncc4C3=O)cc2)CC1,-5.62% (active),-29.1% (active),-53.2% (active),-92.3% (active),-99% (active),-63.7% (active),-86.6% (active),-58.6% (active),-19.6% (active),–
COc1ccc(C/C(C)=C(\c2ccc(Cl)cc2)c2ccc(OCCCN(C)C)cc2)cc1,-31.7% (active),-2.97% (active),86.2%,70.8%,92.9%,99.1%,62.8%,79.4%,75.6%,–
CCCCO[C@@H]1C=C2[C@H]3CC(C)(C)C(=O)C[C@]3(C(=O)O[C@@H]3O[C@H](CO[C@@H]4O[C@H](CO)[C@@H](OC5OC(C)C(O)C(O)C5O)[C@H](O)[C@H]4O)[C@@H](O)[C@H](O)[C@H]3O)CC[C@@]2(C)[C@]2(C)CC[C@H]3C(C)(C)C(=O)CC[C@]3(C)[C@@H]12 (stereo partly specified),69.9%,20.4%,94.4%,96.1%,75%,91.8%,69.1%,48.7%,85.4%,–
Cc1ccc2nc(-c3ccc(C(=O)N/N=C/c4ccc([N+](=O)[O-])cc4)cc3)[nH]c2c1,92%,95.6%,105%,96.5%,107%,109%,91.3%,115%,105%,–
C=CCn1cc(-c2nc3ccccc3s2)c2cc(-c3ccc4c5c(cccc35)C(=O)N(CCO)C4=O)ccc21,104%,99.3%,91.2%,92.9%,99.6%,107%,77.7%,105%,104%,–
COc1cc(/C=C/C(=O)N2CCN(C(=O)c3cc(OC)c(OC)c(OC)c3)CC2)ccc1OCCCOc1cc2c(cc1OC)C(=O)N1CCC[C@H]1C=N2,-15.4% (active),15.2%,14.1%,8.34% (active),16%,20.3%,-57.9% (active),-11.9% (active),-2.23% (active),78.6%
O=C(Nc1cc(Cl)cc(Cl)c1)Oc1c(Cl)c(Cl)c(Cl)c(Cl)c1Cl,64.5%,37%,78.1%,87.3%,82.4%,77.2%,79.2%,54.9%,63.5%,77.5%
Cn1cc(-c2csc(-c3cn(C)c4ccccc34)n2)c2cnccc21,-0.518% (active),-18.6% (active),27.4%,77.4%,68.1%,105%,68.5%,43.9%,97.5%,–
C=C1SC(=Nc2ccccc2Cl)N(C(=O)c2sc3ccccc3c2Cl)C1(C)C,65.4%,4.32% (active),61.4%,92.4%,29.8%,58.6%,297%,39.6%,73.5%,31.7%
Cc1cccc(N=Nc2cccc(C)c2)c1,108%,110%,103%,94.2%,107%,106%,102%,113%,117%,–
O=C(c1ccc(Br)cc1)C(Br)C(c1ccc(Cl)cc1)C(c1ccccc1)[N+](=O)[O-] (stereo unspecified),103%,92.1%,95.3%,108%,81.4%,99.4%,108%,94.4%,87.1%,95.6%
CNC(=O)c1cc(Oc2ccc3c(c2)sc2nc(-c4ccc(NC(=O)[C@@H](NC(=O)OC)C(C)C)cc4)cn23)ccn1,66.1%,30.3%,34.9%,117%,66.4%,98%,82.2%,63.3%,81.6%,–
Nc1c(C(=O)Nc2cccc3ncccc23)sc2nc3c(cc12)CN(Cc1ccccc1)CC3,33.9%,58.4%,83%,88.8%,71.5%,78.4%,72.6%,80.1%,76.9%,–
COc1ccc2c(O)c(/C=C3\N=Nc4ncccc43)oc2c1C[C@@H]1CCNC[C@H]1F,-22.1% (active),-4.16% (active),-20.5% (active),17%,-37.8% (active),15%,-2.07% (active),-17.9% (active),-1.31% (active),1.39% (active)
O=C(c1c[nH]c2ccccc12)c1n[nH]c(=S)n1-c1ccc([N+](=O)[O-])cc1,92%,68.4%,97.1%,101%,85%,95.4%,73.1%,95.3%,92.8%,106%
